The source of these data is PubChem BioAssay.

Active and inactive are the calls of the source.

Test [1] is described as follows: binders of probe aFSTL3 on microarray, primary screen, stem cell growth factor project, biochemical, small-molecule microarray, fluorescence 635/667 (AID 1064).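 Also: measures binding of the biotinylated anti-FSTL3 antibody to printed compounds.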 The settings on record: higher = more signal.
Test [2] can be described thus: binders from COS7 lysate, DM2A8 probe, primary screen, torsin A project, cell lysate, small-molecule microarray, fluorescence 635/667 (AID 1065). The settings on record: higher = more signal, COS7 lysate expressing mutant human TOR1A.
Test [3] is described as follows: binders of probe aFGF2 on microarray, primary screen, stem cell growth factor project, biochemical, small-molecule microarray, fluorescence 635/667 (AID 1067).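 Also: measures binding of biotinylated aFGF2 protein to printed compounds on slides; z-score merges feature fluorescence and signal-to-noise across triplicate slides.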 The conditions noted are these: higher = more signal.
Test [4] in a line: binders of probe aFGF10 on microarray, primary screen, stem cell growth factor project, biochemical, small-molecule microarray, fluorescence 635/667 (AID 1071).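 Also: score merges 667 nm spot intensity and signal to noise from triplicate slides.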 The conditions noted are these: higher = more signal.
For test [5], the target named is Neurogenic locus notch homolog protein 2 (Homo sapiens) (UniProt Q04721). Nature of the test: Notch2 binders on small-molecule microarrays, primary screen, biochemical, small-molecule microarray, 635 nm fluorescence, stem cell growth factors (AID 1073). The settings on record: Notch2 binding, higher = more signal.
Test [6] addresses Pro-neuregulin-1, membrane-bound isoform (Homo sapiens) (UniProt Q02297). In words: NRG1 binders on small-molecule microarrays, primary screen, psychiatric disease protein project, biochemical, small-molecule microarray, fluorescence 635/667 (AID 1075).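 Also: score combines 667 nm spot fluorescence with signal to noise.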 The conditions noted are these: NRG1 binding, 635 nm fluorescence, higher = more signal.
Test [7] relates to Neuregulin-1 EGF-like domain. In words: binders of neuregulin-1 EGF-like domain, primary screen, biochemical, small-molecule microarray, 635 nm fluorescence (AID 1081).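 Also: binding of the protein to compounds printed on small-molecule microarray slides.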 The settings on record: small-molecule microarray binding, higher = more signal.
Test [8] can be described thus: FRG1 promoter luciferase signal modulators, primary screen, FRG1 inhibition for FSHD, cell-based, C2C12 myotubes, firefly/Renilla luciferase, luminescence (AID 1084). The conditions noted are these: higher = more signal, called active from +8 up or from −8 down.
Test [9] is described as follows: binders of probe aFST on microarray, primary screen, stem cell growth factor project, biochemical, small-molecule microarray, fluorescence 635/667 (AID 1086).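 Also: score merges 667 nm fluorescence with signal-to-noise of each printed compound spot.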 The conditions noted are these: higher = more signal.
Test [10] can be described thus: binders of probe aHhip on microarray, primary screen, stem cell growth factor project, biochemical, small-molecule microarray, fluorescence 635/667 (AID 1087).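 Also: score merges spot fluorescence at 667nm with spot signal to noise ratio.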 The conditions noted are these: higher = more signal.
Test [11] deals with PRMT1 (protein arginine N-methyltransferase 1). In words: PRMT1 binders on small-molecule microarrays, primary screen, biochemical, small-molecule microarray, 635 nm fluorescence (AID 1088).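 Also: binding of Prmt1 protein to compounds spotted on small-molecule microarray slides.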 The conditions noted are these: small-molecule microarray binding, higher = more signal.
Test [12] can be described thus: yeast growth modulation, basal conditions, primary screen, YJM789 clinical isolate, OD600, 24 h (AID 1089).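 Also: growth of clinical yeast isolate S. cerevisiae YJM 789 seeded 1000 cells per well; test concentration not given here.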 The conditions noted are these: S. cerevisiae YJM789 growth, higher = more signal, called active from +8 up or from −8 down.
Test [13] in a line: fission yeast growth modulation, primary screen, strain 972, OD600, 24 h, no modulator (AID 1090).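 Also: basal condition with compound alone and no growth modifier present; test concentration not given here.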 The settings on record: S. pombe 972 growth, higher = more signal, called active from +8 up or from −8 down.
Test [14] in a line: S. cerevisiae growth modulation with rapamycin, primary screen, strain BY4716, OD600, 96 h (AID 1091). Also: test concentration not given here. The settings on record: higher = more signal, called active from +8 up or from −8 down.
Test [15] addresses Torsin-1A-interacting protein 2 (Homo sapiens) (UniProt Q8NFQ8). In words: LULL1 binders on small-molecule microarray, primary screen, cell lysate, human LULL1 lysate, 635/667 nm fluorescence (AID 1092).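 Also: probe is lysate of COS7 cells overexpressing human LULL1; score merges per-feature 667 nm fluorescence with signal-to-noise.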 The settings on record: hLULL1 lysate binding, 635 nm fluorescence, higher = more signal.
The nature of test [16]: E. coli growth modulation, two-sided OD650, primary screen, E. coli filamentation project, strain DRC41, 24 h (AID 1093).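 Also: MC1000 strain lacking acrAB efflux and sulA so SOS filamentation is blocked; test concentration not given here.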 The conditions noted are these: OD650, 24 h, higher = more signal, called active from +8 up or from −8 down.
A short description of test [17]: small-molecule microarray binders of probe aLefty2, primary screen, biochemical, biotinylated probe, 635/667 nm fluorescence (AID 1094).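 Also: score merges spot fluorescence near 667 nm with spot signal-to-noise ratio.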 The conditions noted are these: higher = more signal.
In test [18] the test system is Noggin (protein binding on small-molecule microarray). Nature of the test: Noggin binders on small-molecule microarray, primary screen, biochemical, 635/667 nm fluorescence (AID 1095).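 Also: score merges 667 nm feature fluorescence with signal to noise over triplicate slides.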 The conditions noted are these: 635 nm fluorescence, higher = more signal.
Test [19] has as its target Neurogenic locus notch homolog protein 3 (Homo sapiens) (UniProt Q9UM47). Nature of the test: NOTCH3 binders on small-molecule microarray, primary screen, biochemical, 635/667 nm fluorescence (AID 1096). The conditions noted are these: NOTCH3 binding, 635 nm fluorescence, higher = more signal.
A short description of test [20]: small-molecule microarray binders of probe aEGFR, primary screen, biochemical, biotinylated probe, 635/667 nm fluorescence (AID 1097).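 Also: probe is a biotinylated anti-EGFR antibody binding compounds printed on slides; score combines fluorescence near 667 nm and signal to noise of each spot.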 The conditions noted are these: higher = more signal.

Chain of Neurogenic locus notch homolog protein 3 (Homo sapiens) (Q9UM47 whole entry, looked up): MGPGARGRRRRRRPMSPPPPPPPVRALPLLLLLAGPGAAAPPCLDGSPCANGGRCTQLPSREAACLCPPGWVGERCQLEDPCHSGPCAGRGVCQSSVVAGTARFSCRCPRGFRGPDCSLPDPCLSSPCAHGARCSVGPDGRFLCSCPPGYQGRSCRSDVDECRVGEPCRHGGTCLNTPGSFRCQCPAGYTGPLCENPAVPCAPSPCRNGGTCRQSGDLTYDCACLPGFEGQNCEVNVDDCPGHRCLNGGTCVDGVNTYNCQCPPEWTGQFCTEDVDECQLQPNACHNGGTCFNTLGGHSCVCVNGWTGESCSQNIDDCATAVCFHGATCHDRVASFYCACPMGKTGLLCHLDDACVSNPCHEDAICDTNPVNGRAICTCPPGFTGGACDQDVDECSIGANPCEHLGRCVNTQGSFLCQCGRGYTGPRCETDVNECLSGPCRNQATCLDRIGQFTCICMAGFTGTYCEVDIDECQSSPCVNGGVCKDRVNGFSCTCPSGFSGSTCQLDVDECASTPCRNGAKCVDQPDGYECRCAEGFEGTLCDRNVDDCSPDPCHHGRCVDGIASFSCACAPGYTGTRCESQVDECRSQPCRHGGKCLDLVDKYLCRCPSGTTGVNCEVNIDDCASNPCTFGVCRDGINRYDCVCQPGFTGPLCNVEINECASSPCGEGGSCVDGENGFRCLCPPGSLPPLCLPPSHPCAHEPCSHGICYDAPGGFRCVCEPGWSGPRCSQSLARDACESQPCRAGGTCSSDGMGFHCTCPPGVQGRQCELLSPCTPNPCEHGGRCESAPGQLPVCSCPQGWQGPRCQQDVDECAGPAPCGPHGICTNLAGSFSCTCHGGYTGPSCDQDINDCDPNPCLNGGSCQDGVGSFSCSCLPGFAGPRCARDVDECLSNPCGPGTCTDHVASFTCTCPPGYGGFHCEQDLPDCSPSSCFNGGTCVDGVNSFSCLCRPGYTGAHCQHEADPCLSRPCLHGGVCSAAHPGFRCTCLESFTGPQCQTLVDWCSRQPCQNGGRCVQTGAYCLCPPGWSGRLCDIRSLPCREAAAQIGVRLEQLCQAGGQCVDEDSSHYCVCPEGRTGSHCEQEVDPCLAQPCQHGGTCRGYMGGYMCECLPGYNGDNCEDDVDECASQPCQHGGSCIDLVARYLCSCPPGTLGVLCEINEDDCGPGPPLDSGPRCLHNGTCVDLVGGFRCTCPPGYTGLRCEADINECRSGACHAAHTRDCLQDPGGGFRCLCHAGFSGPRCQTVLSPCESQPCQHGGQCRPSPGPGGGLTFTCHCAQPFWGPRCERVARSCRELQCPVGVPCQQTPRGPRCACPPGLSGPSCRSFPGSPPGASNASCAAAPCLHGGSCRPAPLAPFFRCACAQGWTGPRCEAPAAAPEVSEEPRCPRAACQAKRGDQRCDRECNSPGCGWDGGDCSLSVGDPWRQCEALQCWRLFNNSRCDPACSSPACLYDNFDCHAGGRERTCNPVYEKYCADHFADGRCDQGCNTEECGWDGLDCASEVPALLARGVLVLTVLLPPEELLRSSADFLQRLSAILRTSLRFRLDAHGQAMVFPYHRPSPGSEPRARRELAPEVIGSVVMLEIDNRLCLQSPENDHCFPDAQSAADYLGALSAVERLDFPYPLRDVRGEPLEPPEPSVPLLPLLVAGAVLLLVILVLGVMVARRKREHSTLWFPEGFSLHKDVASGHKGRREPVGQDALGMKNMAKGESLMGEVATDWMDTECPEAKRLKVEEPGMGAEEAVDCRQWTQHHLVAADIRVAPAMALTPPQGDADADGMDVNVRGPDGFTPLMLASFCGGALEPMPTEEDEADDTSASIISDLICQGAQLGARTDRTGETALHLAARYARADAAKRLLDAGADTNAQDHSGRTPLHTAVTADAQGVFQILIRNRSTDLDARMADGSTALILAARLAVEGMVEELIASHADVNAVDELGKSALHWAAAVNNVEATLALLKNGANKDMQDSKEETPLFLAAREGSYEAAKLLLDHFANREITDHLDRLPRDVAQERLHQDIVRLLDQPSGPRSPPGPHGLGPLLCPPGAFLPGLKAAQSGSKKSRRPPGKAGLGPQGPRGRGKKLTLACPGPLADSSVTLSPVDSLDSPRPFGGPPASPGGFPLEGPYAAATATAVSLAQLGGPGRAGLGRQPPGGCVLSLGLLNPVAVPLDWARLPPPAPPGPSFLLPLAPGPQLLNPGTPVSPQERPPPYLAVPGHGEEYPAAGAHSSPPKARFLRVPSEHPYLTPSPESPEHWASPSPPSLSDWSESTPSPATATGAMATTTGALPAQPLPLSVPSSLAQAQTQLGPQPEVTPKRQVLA
Chain of Torsin-1A-interacting protein 2 (Homo sapiens) (Q8NFQ8 whole entry, looked up): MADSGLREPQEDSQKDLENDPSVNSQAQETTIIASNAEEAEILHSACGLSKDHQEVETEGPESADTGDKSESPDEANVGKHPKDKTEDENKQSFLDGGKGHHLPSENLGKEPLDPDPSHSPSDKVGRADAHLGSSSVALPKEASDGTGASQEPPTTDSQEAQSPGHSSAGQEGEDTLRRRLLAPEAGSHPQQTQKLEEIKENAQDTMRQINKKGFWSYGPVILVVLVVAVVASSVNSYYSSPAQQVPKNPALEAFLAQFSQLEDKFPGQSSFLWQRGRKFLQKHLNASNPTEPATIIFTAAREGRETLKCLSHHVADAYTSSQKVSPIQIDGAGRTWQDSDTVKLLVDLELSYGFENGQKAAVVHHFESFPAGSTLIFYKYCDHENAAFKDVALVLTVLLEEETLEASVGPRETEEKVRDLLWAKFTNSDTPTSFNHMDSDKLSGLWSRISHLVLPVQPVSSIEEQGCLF
Chain of Pro-neuregulin-1, membrane-bound isoform (Homo sapiens) (Q02297 whole entry, looked up, the tested form may be a part, canonical isoform): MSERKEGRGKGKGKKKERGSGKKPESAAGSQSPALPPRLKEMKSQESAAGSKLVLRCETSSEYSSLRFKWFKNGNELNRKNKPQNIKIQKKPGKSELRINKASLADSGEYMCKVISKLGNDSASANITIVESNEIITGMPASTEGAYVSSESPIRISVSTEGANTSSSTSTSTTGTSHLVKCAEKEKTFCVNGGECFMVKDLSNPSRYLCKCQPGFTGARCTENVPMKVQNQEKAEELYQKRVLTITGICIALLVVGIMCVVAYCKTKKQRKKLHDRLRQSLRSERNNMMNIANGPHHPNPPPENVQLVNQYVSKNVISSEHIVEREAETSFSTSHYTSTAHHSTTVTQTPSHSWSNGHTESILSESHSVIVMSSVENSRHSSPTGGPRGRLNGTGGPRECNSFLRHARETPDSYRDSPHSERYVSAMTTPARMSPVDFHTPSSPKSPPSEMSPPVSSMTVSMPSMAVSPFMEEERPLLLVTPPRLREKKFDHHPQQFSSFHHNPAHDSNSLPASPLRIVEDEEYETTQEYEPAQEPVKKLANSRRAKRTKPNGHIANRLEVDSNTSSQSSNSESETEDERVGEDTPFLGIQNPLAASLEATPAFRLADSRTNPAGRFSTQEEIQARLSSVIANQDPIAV

Take `COc1cc(NN2C(C(O)c3ccc(I)cc3)C=CC3C(=O)N(C)C(=O)C32)cc(OC)c1OC` (stereo not given): the composite z-score in test [1] is 0.495; in test [2], -0.363; in [3], -0.0207; in [4] it was 0.0488; in test [5], 1.52; in [6], 1.96. Further, the composite z-score in test [7] was 1.14; in test [9], -0.0647; in [10], -0.0237; in [11] it was 0.0146; in test [15], 2.75; in [17] it was 0.0283. Besides, the composite z-score in [18] was -0.131; in test [19], -0.325; in test [20], 0.113. Also, the z-score in [8] was 0.777 (inactive); in [12], 0.896 (inactive); in [13] it was 0.605 (inactive); in test [14], 0.0514 (inactive); in test [16], 0.202 (inactive).

As for `NC(=O)NCC#Cc1ccc2c(c1)[C@]1(C(=O)N2)[C@H](c2ccc(O)cc2)N2[C@H](c3ccccc3)[C@H](c3ccccc3)OC(=O)[C@H]2[C@@H]1C(=O)NC[C@H](O)c1ccccc1`, the composite z-score is 1.38 in test [1]; -1.23 in [2]; -0.132 in test [3]; -1.17 in test [4]; -1.17 in [5]; 0.831 in [6]. In addition, the composite z-score is -0.18 in test [7]; -0.268 in test [9]; 0.172 in [10]; -0.0161 in test [11]; -0.383 in test [15]; -0.0435 in test [17]. For the same compound, the composite z-score in test [18] is -2.14; in test [19], -0.91; in [20], -0.276. In addition, the z-score was -0.0208 (inactive) in [8]; -0.195 (inactive) in [12]; 0.207 (inactive) in test [13]; -0.0001 (inactive) in [14]; 0.821 (inactive) in test [16].

For the compound `COC(=O)[C@@]1(Cc2ccc(F)cc2)[C@H]2c3cc(C(=O)N4CCCC4)n(Cc4ccccc4)c3C[C@H]2CN1C(=O)c1ccccc1`, the composite z-score in test [1] was 0.106; in [2], -0.663; in test [3] it was 0.0451; in [4], 0.19; in test [5] it was 1.56; in test [6], 1.83. Further, the composite z-score in test [7] was 1.12; in [9] it was 1.23; in test [10], 0.0578; in test [11], -0.101; in test [15] it was 3.22; in test [17] it was 0.391. The figures for the composite z-score in [18], in test [19] and in test [20] were -0.486, 0.783 and 0.0953, respectively. For the same compound, the z-score in test [8] is 1.2 (inactive); in test [12], -0.136 (inactive); in [13] it was 1.31 (inactive); in test [14] it was 1.24 (inactive); in test [16] it was 0.21 (inactive).

Consider `O=C1C[C@@](C(=O)O)(c2ccc([N+](=O)[O-])cc2)[C@@H](c2ccc(CO)cc2)N1CC12CC3CC(CC(C3)C1)C2`, for which the composite z-score in [1] was 0.524; in [2] it was 0.603; in [3] it was -0.009; in [4] it was 0.527; in test [5], 1.13; in test [6], 1.38. Also, the composite z-score in [7] is 1.12; in test [9] it was 0.49; in test [10], -0.196; in test [11], 1.54; in test [15], 2.3; in test [17], 0.0446. Also, the composite z-score was 0.257 in test [18], 0.857 in test [19] and 0.06 in test [20]. Further, the z-score in test [8] is -2.54 (inactive); in test [12] it was 0.629 (inactive); in [13] it was -2.98 (inactive); in test [14], 0.117 (inactive); in test [16], 0.91 (inactive).

As for `COC(=O)[C@@]1(Cc2ccccc2)[C@H]2c3cc(C(=O)N4CCCC4)n(CCO)c3C[C@H]2CN1C(=O)c1ccccc1`, the composite z-score turned out to be 1.35 in test [1]; 2.52 in test [2]; 0.759 in test [3]; 0.77 in [4]; 1.58 in test [5]; 1.62 in [6]. Also, the composite z-score stood at 1.15 in [7]; 2.6 in test [9]; 0.216 in [10]; 0.718 in [11]; 2.92 in [15]; 1.35 in test [17]. Also, the composite z-score was found to be 0.815 in test [18], 0.946 in [19] and 0.986 in [20]. The z-score in test [8] is -0.292 (inactive); in test [12], -0.598 (inactive); in test [13] it was 1.45 (inactive); in test [14], -1.88 (inactive); in test [16], -0.237 (inactive).
